Data from PubChem BioAssay (NCATS).
Records with an inconclusive call do not appear. Active and inactive are the calls of the source. Unless noted, the call rests on the fitted dose curve; in most records, active means well fitted inhibition curve with a large enough effect; inconclusive means small, poorly fitted or top-dose-only effect; inactive means no such curve, though single readings can be large or run the other way.

target: Mitogen-activated protein kinase 10 (Mus musculus) (UniProt Q61831); assay: JNK3 AlphaScreen Assay (AID 530; active means well fitted curve in either direction with a large enough effect, not every such curve was filed as active;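 further: kinase came from lysate of stimulated human HepG2 cells; signal reports phosphorylation of biotinylated GST-cJun 1-79 at Ser73 with 10 µM ATP; on the % scale 0 is the no-effect control and ±100 the full control effect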); settings: JNK3 lysate, c-Jun phosphorylation; series mostly up to 57.1 µM; activity change, negative = inhibition: at the top concentration
Outline: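 JNK3 came from HepG2 lysates pre-activated with IL-1beta and TNF-alpha and phosphorylated biotinylated GST-cJun (1-79) at 10 uM ATP, pH 7.6, room temperature. Compounds were titrated. AlphaScreen signal used anti-phospho-cJun (Ser73) antibody.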

Structure (SMILES)	activity change, negative = inhibition
COC(=O)c1ccc(C(NC(=O)OCc2ccccc2)/C(I)=C/[C@@H](C)C(=O)NCc2ccc(OC)c(O)c2)cc1 (stereo partly drawn)	-2.93% (inactive)
CCCCCCN(C(=O)CCCCCN1C(=O)NC(c2ccc(Cl)cc2)C(C(=O)OCc2ccccc2)=C1C)C(C(=O)NCCCC)c1ccc(OCC(=O)OC)c(C(=O)OC)c1 (stereo not drawn)	-5.66% (inactive)
COC(=O)c1ccc(C(NC(=O)OCc2ccccc2)/C(I)=C/[C@@H](C)C(=O)NCc2ccc(C)o2)cc1 (stereo partly drawn)	-0.903% (inactive)
COC(=O)c1ccc(C(NC(=O)OCc2ccccc2)/C(F)=C/[C@@H](C)C(=O)NCCO)cc1 (stereo partly drawn)	0.0894% (inactive)
COC(=O)c1ccc(C(NC(=O)OCc2ccccc2)/C(F)=C/[C@@H](C)C(=O)N(C)Cc2cccnc2)cc1 (stereo partly drawn)	-3.03% (inactive)
COC(=O)c1ccc(C(NC(=O)OCc2ccccc2)/C(=C/[C@@H](C)C(=O)NCc2nc3ccccc3s2)c2cccnc2)cc1 (stereo partly drawn)	-6.91% (inactive)
CCC[C@@H]1C[C@@]1(CCC)[C@@H](NC(=O)Oc1ccccc1)c1ccc(C(=O)OC)cc1	19.3% (inactive)
COC(=O)c1ccc(C(NC(=O)OCc2ccccc2)/C(C)=C/[C@@H](C)C(=O)NCCO)cc1 (stereo partly drawn)	-8.05% (inactive)

target: Cytochrome P450 3A4 (Homo sapiens) (UniProt P08684); assay: qHTS Assay for Inhibitors and Substrates of Cytochrome P450 3A4 (AID 884); settings: recombinant CYP3A4, Luciferin-PPXE luminescence; series mostly up to 57.1 µM; activity change, negative = inhibition: at the top concentration; further: potency means the concentration at half of the fitted maximal effect; nearly all actives have a fitted effect of over 50% in size
Outline: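 20 nM human CYP3A4 with 25 uM Luciferin-PPXE (at KM) in 200 mM KPO4, preincubated 10 min with compound; NADPH regeneration started a 60 min RT reaction. Luciferin detected by luminescence, normalized to 57 uM ketoconazole as full inhibition.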

Chain of Cytochrome P450 3A4 (Homo sapiens) (P08684 whole entry, looked up): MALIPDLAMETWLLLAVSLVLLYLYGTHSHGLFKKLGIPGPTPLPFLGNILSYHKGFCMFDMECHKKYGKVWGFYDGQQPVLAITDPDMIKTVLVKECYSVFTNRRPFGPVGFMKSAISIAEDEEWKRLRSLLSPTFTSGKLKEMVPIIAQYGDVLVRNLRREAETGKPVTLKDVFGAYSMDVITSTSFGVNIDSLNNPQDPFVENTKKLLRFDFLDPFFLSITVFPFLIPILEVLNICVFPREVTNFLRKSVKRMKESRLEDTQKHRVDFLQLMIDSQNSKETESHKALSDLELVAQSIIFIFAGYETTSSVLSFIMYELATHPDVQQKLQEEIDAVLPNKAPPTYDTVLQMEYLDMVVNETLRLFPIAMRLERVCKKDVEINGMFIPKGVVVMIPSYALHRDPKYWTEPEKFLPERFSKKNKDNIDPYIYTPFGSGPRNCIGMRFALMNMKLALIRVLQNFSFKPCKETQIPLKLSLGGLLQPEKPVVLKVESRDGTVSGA

Structure (SMILES)	Potency
C[C@]1(C(=O)NCCN2CCOCC2)C=C[C@@H](Cc2ccccc2)N1C(=O)c1ccccc1	7.94 µM (active)
COC(=O)c1ccc(C(/C=C/[C@@H](C)C(=O)NCCc2c[nH]c3ccccc23)NC(=O)OCc2ccccc2)cc1 (stereo partly drawn)	3.16 µM (active)
CN(C)c1ccc(CNC(=O)C2(C)C=CCN2C(=O)c2ccccc2)cc1 (stereo not drawn)	10 µM (active)
COC(=O)[C@@H]1C[C@H]1[C@@H](NC(=O)c1ccc(Br)cc1)c1ccccc1	25.1 µM (active)
CC(C)(C)[Si](OCC[C@@H]1C[C@@]1(C)[C@@H](NP(=O)(c1ccccc1)c1ccccc1)c1ccccc1)(c1ccccc1)c1ccccc1	12.6 µM (active)
CN(C)C(=O)[C@]1(C)C[C@H]1[C@H](NC(=O)CNC(=O)[C@@H]1CCCN1C(=O)[C@]1(C)C[C@H]1[C@H](NC(=O)OCc1ccccc1)c1ccccc1)c1ccccc1	0.398 µM (active)
CNC(=O)[C@H](C)/C=C/C(NC(=O)OCc1ccccc1)c1ccc(C(=O)OC)cc1 (stereo partly drawn)	7.94 µM (active)
CC(=O)N1C2(C=CC1(C)C(=O)NCc1cc(F)cc(C(F)(F)F)c1)CCCCC2 (stereo not drawn)	10 µM (active)
COC(=O)N1CC=CC1(C)C(=O)NCc1cc(F)cc(C(F)(F)F)c1 (stereo not drawn)	15.8 µM (active)
CC(=O)N1CC=CC1(CC(C)C)C(=O)NCCc1c[nH]c2ccccc12 (stereo not drawn)	3.98 µM (active)
Cc1cc(CNC(=O)C(C)Cc2ccccc2)nn1C (stereo not drawn)	10 µM (active)
CCCCNC(=O)C(c1ccc(OCC(=O)OC)c(C(=O)OC)c1)N(Cc1ccccc1)C(=O)CCCCCN1C(=O)NC(c2ccc(-c3ccccc3)cc2)C(C(=O)OCc2ccccc2)=C1C (stereo not drawn)	5.01 µM (active)
CCCCCCN(C(=O)CCCCCN1C(=O)NC(c2ccc(C(F)(F)F)cc2)C(C(=O)OCc2ccccc2)=C1C)C(C(=O)NCCCC)c1ccc(OCC(=O)OC)c(C(=O)OC)c1 (stereo not drawn)	3.98 µM (active)
COC(=O)c1ccc(C(NC(=O)OCc2ccccc2)/C(=C/[C@@H](C)C(=O)N[C@@H](CO)Cc2ccccc2)c2cccnc2)cc1 (stereo partly drawn)	1 µM (active)
CCCCCCN(C(=O)CCCCCN1C(=O)NC(c2ccc([N+](=O)[O-])cc2)C(C(=O)OCc2ccccc2)=C1C)C(C(=O)NCCCC)c1ccc(OCC(=O)OC)c(C(=O)OC)c1 (stereo not drawn)	2 µM (active)
CCC[C@@H]1C[C@@]1(CCC)[C@@H](NC(=O)c1ccccc1)c1ccc(C(=O)OC)cc1	6.31 µM (active)
CC(Cc1ccccc1)C(=O)NCCO (stereo not drawn)	15.8 µM (active)
COC(=O)c1ccc(C(NC(=O)OCc2ccccc2)/C(=C/[C@@H](C)C(=O)NCc2ccc(OC)c(O)c2)c2cccnc2)cc1 (stereo partly drawn)	2.51 µM (active)
CC(C)NC(=O)[C@@H]1C[C@H]1[C@@H](NC(=O)OCc1ccccc1)c1ccccc1	3.98 µM (active)
COC(=O)c1ccc(C(NC(=O)OCc2ccccc2)/C(I)=C/[C@@H](C)C(=O)NCC2CC2)cc1 (stereo partly drawn)	3.98 µM (active)

Structure (SMILES)	Potency
CCCCCCN(C(=O)CCCCCN1C(=O)NC(c2ccc(C3CCCCC3)cc2)C(C(=O)OCc2ccccc2)=C1C)C(C(=O)NCCCC)c1ccc(OCC(=O)OC)c(C(=O)OC)c1 (stereo not drawn)	2 µM (active)
COC(=O)c1ccc(C(NC(=O)OCc2ccccc2)/C(C)=C/[C@@H](C)C(=O)NCCN2CCOCC2)cc1 (stereo partly drawn)	3.16 µM (active)
C[C@@H]1C=C[C@](Cc2ccccc2)(C(=O)NCCN2CCOCC2)N1C(=O)c1ccccc1	5.01 µM (active)
COC(=O)c1ccc(C(NC(=O)OCc2ccccc2)/C(=C/[C@@H](C)C(=O)NCc2cc(F)cc(F)c2)c2cccnc2)cc1 (stereo partly drawn)	1.58 µM (active)
C[C@]1(C(=O)NCCCNc2ncc(C(F)(F)F)cc2Cl)C=C[C@@H](Cc2ccccc2)N1C(=O)c1ccccc1	3.16 µM (active)
CC(=O)N1C2(C=CC1(C)C(=O)NCc1ccccn1)CCCCC2 (stereo not drawn)	12.6 µM (active)
CCCCCCN(C(=O)CCCCCN1C(=O)NC(c2ccc(-c3ccccc3)cc2)C(C(=O)OCc2ccccc2)=C1C)C(C(=O)NCCCC)c1ccc(O)c(C(=O)OC)c1 (stereo not drawn)	10 µM (active)
CCCCNC(=O)C(c1ccc(OCC(=O)OC)c(C(=O)OC)c1)N(CCc1ccccn1)C(=O)CCCCCN1C(=O)NC(c2ccc(-c3ccccc3)cc2)C(C(=O)OCc2ccccc2)=C1C (stereo not drawn)	7.94 µM (active)
COC(=O)c1ccc(C(/C=C/[C@@H](C)C(=O)NCCN2CCCC2)NC(=O)OCc2ccccc2)cc1 (stereo partly drawn)	10 µM (active)
COC(=O)c1ccc(C(NC(=O)OCc2ccccc2)/C(=C/[C@@H](C)C(=O)NCc2ccc(C)o2)c2cccnc2)cc1 (stereo partly drawn)	15.8 µM (active)
CC(C)CC1(C(=O)NCCN2CCOCC2)C=CCN1C(=O)c1ccccc1 (stereo not drawn)	12.6 µM (active)
C=C(N(C)C)[C@]1(C)C[C@H]1[C@H](NC(=O)CNC(=O)OCc1ccccc1)c1ccccc1	7.94 µM (active)
COC(=O)c1ccc(C(NC(=O)OCc2ccccc2)/C(I)=C/[C@@H](C)C(=O)NCc2ccc(OC)c(O)c2)cc1 (stereo partly drawn)	3.16 µM (active)
CCCCCCN(C(=O)CCCCCN1C(=O)NC(c2ccc(Cl)cc2)C(C(=O)OCc2ccccc2)=C1C)C(C(=O)NCCCC)c1ccc(OCC(=O)OC)c(C(=O)OC)c1 (stereo not drawn)	3.16 µM (active)
COC(=O)c1ccc(C(NC(=O)OCc2ccccc2)/C(I)=C/[C@@H](C)C(=O)NCc2ccc(C)o2)cc1 (stereo partly drawn)	10 µM (active)
COC(=O)c1ccc(C(NC(=O)OCc2ccccc2)/C(F)=C/[C@@H](C)C(=O)NCCO)cc1 (stereo partly drawn)	15.8 µM (active)
COC(=O)c1ccc(C(NC(=O)OCc2ccccc2)/C(F)=C/[C@@H](C)C(=O)N(C)Cc2cccnc2)cc1 (stereo partly drawn)	2 µM (active)
COC(=O)c1ccc(C(NC(=O)OCc2ccccc2)/C(=C/[C@@H](C)C(=O)NCc2nc3ccccc3s2)c2cccnc2)cc1 (stereo partly drawn)	2 µM (active)
CCC[C@@H]1C[C@@]1(CCC)[C@@H](NC(=O)Oc1ccccc1)c1ccc(C(=O)OC)cc1	15.8 µM (active)
COC(=O)c1ccc(C(NC(=O)OCc2ccccc2)/C(C)=C/[C@@H](C)C(=O)NCCO)cc1 (stereo partly drawn)	2.51 µM (active)
